Test systems include HCT-15 colon; HT29 colon; SNB-75 CNS; SNB-19 CNS; U251 CNS; PC-3 prostate; SK-MEL-5 melanoma; UACC-62 melanoma; LOX IMVI melanoma; SK-MEL-28 melanoma.
What all share (experiment): NCI-60 one-dose screen, 48 h (100 = growth as untreated, 0 = no growth, -100 = all killed)
Holding throughout (settings): 10 µM unless noted

Twelve compounds from PubChem BioAssay (NCI) can be followed below.

Compounds without any hit were thinned out: in the full panel of roughly 83,000, 20% have a hit.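 Step 1: grow cells in 96-well plates. Step 2: add test compound at a single concentration. Step 3: incubate 48 h. Step 4: record percent growth.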 Unmarked numbers belong to inactive results. Calls of active or inactive are those of the source. Rule for the calls: active = growth percent below 10; inactive = the rest.

Regarding `COC(=O)[C@@H](C)C[C@H](Cc1ccccc1)NC(=O)c1csc([C@@H](C[C@H](C(C)C)N(C)C(=O)[C@@H](NC(=O)[C@H]2CCCCN2C)C(C(F)(F)F)C(F)(F)F)OC(C)=O)n1`, the growth in the assay with HCT-15 colon is 22.3%; in the assay with HT29 colon it was 14.4%; in the assay with SNB-75 CNS it was 14.9%; in the assay on SNB-19 CNS, 23.2%; with U251 CNS, 3.74% (active); in the assay on PC-3 prostate it was 27.2%. Further, the growth in the assay with SK-MEL-5 melanoma is -18.5% (active); with UACC-62 melanoma, 26.4%; in the assay with LOX IMVI melanoma, 13.5%; in the assay with SK-MEL-28 melanoma it was 71.5%.
`N#CC1(c2ccccc2)CCN(Cc2ccccc2)CC1`: the growth is 94.1% in the assay on HCT-15 colon; 101% with HT29 colon; 121% in the assay with SNB-75 CNS; 114% in the assay with SNB-19 CNS; 107% in the assay with U251 CNS; 84.2% in the assay on PC-3 prostate. In addition, the growth in the assay with SK-MEL-5 melanoma was 102%; in the assay with UACC-62 melanoma it was 110%; with LOX IMVI melanoma it was 102%; with SK-MEL-28 melanoma, 122%.
On to `CCOC(=O)c1c(C)n(Cc2ccccc2)c2cc(CN(C)C)c(O)cc12`, for which the growth with HCT-15 colon is 63.4%; with HT29 colon, 37%; in the assay with SNB-75 CNS, 50.5%; with SNB-19 CNS, 72.2%; in the assay with U251 CNS it was 67.8%; in the assay on PC-3 prostate, 57.4%. The growth is 82.5% in the assay with SK-MEL-5 melanoma, 58.4% with UACC-62 melanoma, 28.8% in the assay with LOX IMVI melanoma and 80.2% in the assay with SK-MEL-28 melanoma.
Take `Cc1cc(N(CCCl)CCCl)ccc1C=Nc1cccnc1`: the growth was 84.4% with HCT-15 colon; 91.6% in the assay on HT29 colon; 60.2% in the assay on SNB-75 CNS; 81.2% in the assay with SNB-19 CNS; 76.1% with U251 CNS; 63.1% with PC-3 prostate. Besides, the growth is 77.5% with SK-MEL-5 melanoma, 46.6% with UACC-62 melanoma, 71.6% with LOX IMVI melanoma and 97.5% with SK-MEL-28 melanoma.
Take `C[C@]12CC[C@@H]3c4ccc(Oc5nc(N6CC6)nc(N6CC6)n5)cc4CC[C@H]3[C@@H]1CCC2=O`: the growth with HCT-15 colon was 37.4%; in the assay with HT29 colon, 19.3%; in the assay on SNB-75 CNS it was 30.3%; with SNB-19 CNS, 48.8%; in the assay on U251 CNS, 31.9%; in the assay with PC-3 prostate, 53.8%. Moreover, the growth in the assay with SK-MEL-5 melanoma was 5.82% (active); in the assay with UACC-62 melanoma it was 18.4%; with LOX IMVI melanoma, -63.1% (active); in the assay with SK-MEL-28 melanoma, 63.5%.
In the case of `N#Cc1c(Br)n(C2OC(CO)C(O)C2O)c2ncnc(N)c12` (stereo not given), the growth in the assay on HCT-15 colon was 43.9%; in the assay on HT29 colon, 43.8%; in the assay on SNB-75 CNS, 76.2%; in the assay on SNB-19 CNS, 101%; in the assay on U251 CNS, 69.4%; in the assay on PC-3 prostate it was 16.5%. Moreover, the growth in the assay on SK-MEL-5 melanoma is 95.9%; with UACC-62 melanoma it was 77.9%; with LOX IMVI melanoma, 57.2%; in the assay with SK-MEL-28 melanoma, 43.7%.
On to `CCCCN1CCCC[C@@H]1C(=O)N[C@H](C(=O)N(C)[C@H](CCc1nc(C(=O)N[C@@H](Cc2ccccc2)C[C@H](C)C(=O)OC)cs1)C(C)C)[C@@H](C)CC`, for which the growth with HCT-15 colon was 41.4%; in the assay on HT29 colon, 35.2%; in the assay on SNB-75 CNS it was 70.3%; with SNB-19 CNS it was 62.5%; in the assay with U251 CNS it was 58.3%; in the assay on PC-3 prostate, 40.8%. Besides, the growth with SK-MEL-5 melanoma is 34.8%; in the assay on UACC-62 melanoma it was 47%; with LOX IMVI melanoma it was 78.2%; in the assay on SK-MEL-28 melanoma it was 81.1%.
For the compound `O=C1C2CCC1C(N1CCCC1)CC2` (stereo not given), the growth was 98.6% in the assay on HCT-15 colon; 102% in the assay on HT29 colon; 79.8% with SNB-75 CNS; 102% in the assay on SNB-19 CNS; 100% in the assay on U251 CNS; 93.1% with PC-3 prostate. In addition, the growth in the assay with SK-MEL-5 melanoma is 99.9%; in the assay with UACC-62 melanoma it was 96.6%; in the assay on LOX IMVI melanoma it was 97.8%; in the assay on SK-MEL-28 melanoma it was 102%.
As for `CCCCCCCCCCCCNC(c1ccccc1)C(O)c1ccccc1` (stereo not given), the growth in the assay on HCT-15 colon was 66.6%; in the assay with HT29 colon, 52%; with SNB-75 CNS, 106%; with SNB-19 CNS, 87.4%; in the assay on U251 CNS it was 32%; with PC-3 prostate, 79.2%. Besides, the growth in the assay on SK-MEL-5 melanoma is 96.7%; in the assay with UACC-62 melanoma, 96.7%; in the assay on LOX IMVI melanoma it was 49.8%; with SK-MEL-28 melanoma, 97.4%.
On to `COC(=O)[C@H](Cc1c[nH]c2ccccc12)NC(=O)[C@@H](OC)[C@@H]1Cc2cc3cc(OC4CC(OC5CC(O)C(O)C(C)O5)C(O)C(C)O4)c(C)c(O)c3c(O)c2C(=O)[C@H]1OC1CC(OC2CC(OC3CC(C)(O)C(O)C(C)O3)C(O)C(C)O2)C(O)C(C)O1` (stereo not given in full), for which the growth is 15.9% in the assay on HCT-15 colon; 4.98% (active) in the assay on HT29 colon; -88.5% (active) in the assay with SNB-75 CNS; 7.09% (active) in the assay with SNB-19 CNS; 6.13% (active) in the assay on U251 CNS; -10.4% (active) in the assay on PC-3 prostate. Besides, the growth is -72.1% (active) in the assay on SK-MEL-5 melanoma, -52.7% (active) in the assay with UACC-62 melanoma, -3.17% (active) with LOX IMVI melanoma and -27.9% (active) in the assay on SK-MEL-28 melanoma.
`CC(CC1CCCCC1)NCc1ccccc1` (stereo not given): the growth in the assay on HCT-15 colon was 94.4%; in the assay on HT29 colon, 93.2%; with SNB-75 CNS it was 100%; in the assay with SNB-19 CNS, 100%; in the assay with U251 CNS it was 106%; in the assay with PC-3 prostate, 88.6%. Further, the growth in the assay with SK-MEL-5 melanoma is 99.1%; with UACC-62 melanoma it was 93.3%; in the assay with LOX IMVI melanoma, 83.7%; with SK-MEL-28 melanoma, 103%.
As to `CCCCNC(c1ccc(Cl)cc1)C(O)c1ccc(Cl)cc1` (stereo not given), the growth with HCT-15 colon was 32.7%; with HT29 colon, 4.8% (active); in the assay on SNB-75 CNS, 61.9%; with SNB-19 CNS, 54.6%; in the assay on U251 CNS, 6.63% (active); with PC-3 prostate it was 42.2%. Moreover, the growth was 32.7% with SK-MEL-5 melanoma, 19.2% with UACC-62 melanoma, -75.6% (active) in the assay with LOX IMVI melanoma and 45.6% in the assay on SK-MEL-28 melanoma.
